This is an account of results in the supplement of paper PMC7156485.

What all share (details): concentration: 10 µM; 24 h
Test [1] has as its system HCC1569. The experiment in a line: cell number relative to DMSO (% of DMSO); higher = more cells (less growth inhibition / toxicity). The essentials:
(§1)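 Cell number or H1.0 nuclear intensity appears as percent of the plate control, based on the median of replicates. Measurements came from HCC1569 and TDF cells exposed in triplicate to compounds at 10 µM for 24 h at 37 °C, then imaged in six fields per well at ×10. Positional effects were smoothed out of HCC1569 values.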

The subject of test [2] is TDF. Described as above. The method, boiled down: as §1
In test [3] the test system is TDF. Nature of the test: H1.0 immunofluorescence intensity relative to DMSO (% of DMSO); higher = stronger H1.0 induction, active = 120 or more. The method, boiled down:
as §1

For test [4], the system named is HCC1569. Nature of the test: H1.0 immunofluorescence intensity relative to DMSO (% of DMSO); higher = stronger H1.0 induction, active = 140 or more. The method, boiled down: as §1

The structures appear in SMILES notation. ± gives the standard deviation of the averaged measurements.
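Throughout, for H1.0 immunofluorescence intensity relative to DMSO: TDF is a line of transformed human dermal fibroblasts of mesenchymal origin.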
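Throughout, for cell number relative to DMSO: TDF denotes transformed human dermal fibroblasts of mesenchymal origin.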

Regarding `COc1ccc(C2CC(=O)c3c(O)cc(OC4OC(COC5OC(C)C(O)C(O)C5O)C(O)C(O)C4O)cc3O2)cc1O` (stereo unspecified) [Hesperidine], the results for the cell number in the test on HCC1569 [1] and in the test with TDF [2] were 107 and 102, respectively. The H1.0 immunofluorescence intensity with TDF [3] was 93.2 (inactive); in the test on HCC1569 [4], 84.8 (inactive).
In the case of `COc1cc2ncnc(Nc3ccc(F)c(Cl)c3)c2cc1OCCCN1CCOCC1` [Gefitinib], the cell number with HCC1569 [1] worked out at 82 ± 11; with TDF [2] it was 102 ± 10. In addition, the figures for the H1.0 immunofluorescence intensity in the test with TDF [3] and in the test with HCC1569 [4] were 98.9 (inactive) and 123 (inactive), respectively.
On to `Cc1c[nH]c(C=C2C(=O)Nc3ccccc32)c1CCC(=O)O`, for which the values for the cell number with HCC1569 [1] and in the test with TDF [2] were 101 and 102, respectively. Moreover, the figures for the H1.0 immunofluorescence intensity in the test with TDF [3] and in the test with HCC1569 [4] were 95.4 (inactive) and 103 (inactive), respectively.
As to `CCCCCCCCCCCCCCCC(=O)O` [Hexadecanoic acid], the cell number in the test on HCC1569 [1] stood at 97.3; in the test on TDF [2] it was 92.6. Also, the H1.0 immunofluorescence intensity is 104 (inactive) in the test with TDF [3] and 97.9 (inactive) with HCC1569 [4].
Taken in the same sequence, the figures for `O=C([O-])c1cc2cc(Cc3cccnc3)ccc2o1.[Na+]` [Furegrelate sodium] were 102, 102, 88.5 (inactive) and 93.7 (inactive).
Taken in the same sequence, the figures for `C[N+](C)(C)CCCCCC[N+](C)(C)C.[Cl-].[Cl-]` [Hexamethonium dichloride] were 98, 99.9, 95.6 (inactive) and 87.7 (inactive).
Turning to `O=C(Nc1ccc(Cl)cc1)c1ccccc1NCc1ccncc1` [VEGF Receptor Tyrosine Kinase Inhibitor II], the cell number amounted to 106 in the test with HCC1569 [1] and 96.3 with TDF [2]. For the same compound, the H1.0 immunofluorescence intensity was 96.5 (inactive) with TDF [3] and 98.1 (inactive) with HCC1569 [4].
Taken in the same sequence, the figures for `CC(C(=O)O)c1ccc(CC2CCCC2=O)cc1` (stereo unspecified) [loxoprofen] were 103, 95.9, 88.6 (inactive) and 92.6 (inactive).
For `CCOC(=O)C(CCc1ccccc1)NC(C)C(=O)N1Cc2ccccc2CC1C(=O)O` (stereo unspecified) [Quinapril], in that order: 102, 101, 101 (inactive) and 101 (inactive).
For the compound `O=C1NCCN1CCN1CCC(c2cn(-c3ccc(F)cc3)c3ccc(Cl)cc23)CC1`, the cell number in the test with HCC1569 [1] is 66.8; in the test with TDF [2], 39.3. Also, the H1.0 immunofluorescence intensity with TDF [3] was 213 (active); with HCC1569 [4], 139 (inactive).
Taken in the same sequence, the figures for `OCCn1cc(-c2cnc3nnn(Cc4ccc5ncccc5c4)c3n2)cn1` were 99.6, 98.7, 99 (inactive) and 99.8 (inactive).
For `CC1(C)C(=O)N(CCN2CCC(C(=O)c3ccc(F)cc3)CC2)c2ccccc21.Cl` [LY-310,762 hydrochloride], in that order: 101, 94.5, 94.2 (inactive) and 95.7 (inactive).
As for `Cc1cnc(-c2cnc(NCCNc3ccc(C#N)cn3)nc2-c2ccc(Cl)cc2Cl)[nH]1`, the cell number in the test on HCC1569 [1] turned out to be 70.4; in the test on TDF [2], 74.4. Moreover, the H1.0 immunofluorescence intensity was 114 (inactive) in the test on TDF [3] and 112 (inactive) in the test with HCC1569 [4].
Taken in the same sequence, the figures for `COc1ccc2[nH]c(S(=O)Cc3ncc(C)c(OC)c3C)nc2n1` (stereo unspecified) [Tenatoprazole] were 103, 104, 106 (inactive) and 100 (inactive).
With `Cl.Fc1cccc(CN(C2=NCCN2)c2c(Cl)cccc2Cl)c1` [IMID-4F hydrochloride], the cell number in the test with HCC1569 [1] was 99.4; in the test with TDF [2], 99.7. The H1.0 immunofluorescence intensity in the test on TDF [3] was 102 (inactive); in the test on HCC1569 [4] it was 134 (inactive).
Consider `CC(C)Cc1ccc(CC(=O)O)cc1` [(4-isobutylphenyl)acetic acid], for which the cell number with HCC1569 [1] stood at 101; in the test with TDF [2] it was 110. Further, the H1.0 immunofluorescence intensity in the test on TDF [3] is 91.5 (inactive); in the test on HCC1569 [4], 93.1 (inactive).
Taken in the same sequence, the figures for `C[C@]12CCC(=O)C=C1CC[C@@H]1[C@@H]2[C@@H](O)C[C@@]2(C)[C@H]1CC[C@]2(O)C(=O)COC(=O)CCC(=O)[O-].[Na+]` were 96.3, 99.8, 82.3 (inactive) and 103 (inactive).
Taken in the same sequence, the figures for `CCN(CC)CCCCCCCCOC(=O)c1cc(OC)c(OC)c(OC)c1.Cl` [TMB-8 hydrochloride] were 105, 105, 99.8 (inactive) and 84.2 (inactive).
Taken in the same sequence, the figures for `C=CCCCCCCCCC(=O)O` [10-Undecenoic acid] were 102, 103, 104 (inactive) and 105 (inactive).
For `COc1ccc(CCN(C)CCc2ccc(OC)c(OC)c2)cc1OC.Cl` [YS-035 hydrochloride], the cell number in the test on HCC1569 [1] worked out at 99.4; in the test on TDF [2], 108. In addition, the figures for the H1.0 immunofluorescence intensity in the test on TDF [3] and with HCC1569 [4] were 96.6 (inactive) and 98.3 (inactive), respectively.
Taken in the same sequence, the figures for `O=C([O-])Cc1ccccc1Nc1c(Cl)cccc1Cl.[Na+]` [Diclofenac sodium] were 109, 97.8, 99.1 (inactive) and 89.9 (inactive).
Consider `CC(C)(C)c1cc(O)ccc1O` [tert-Butylhydroquinone], for which the cell number in the test with HCC1569 [1] amounted to 104; with TDF [2], 97.2. In addition, the H1.0 immunofluorescence intensity with TDF [3] was 96.4 (inactive); in the test on HCC1569 [4], 89.1 (inactive).
On to `Cc1ccc(S(=O)(=O)NC(Cc2ccccc2)C(=O)CCl)cc1` [N-p-Tosyl-L-phenylalanine chloromethyl ketone], for which the cell number was 85.5 in the test on HCC1569 [1] and 84.6 with TDF [2]. The values for the H1.0 immunofluorescence intensity in the test on TDF [3] and in the test with HCC1569 [4] were 102 (inactive) and 113 (inactive), respectively.
For `CC1(C)CCC(NC(=O)C(N)CCC(=O)O)CC1` (stereo unspecified), in that order: 103, 111, 85.3 (inactive) and 91.7 (inactive).
